# Measured values as given in paper PMC5540273 (PLoS ONE, 2017).
# Tested on: NEK11
# Conditions: concentration: 1 μM, replicates: in singlicate; n = 1
# 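Further: KINOMEscan kinase panel screen.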
row,SMILES,%Inh
1,O=c1[nH]cc(-c2ccc(N3CCOCC3)cc2)c2sc(-c3cn[nH]c3)cc12 [GSK2276055],0%
2,COC(=O)Nc1nc2cc(Oc3ccc(NC(=O)Nc4cc(C(F)(F)F)ccc4F)cn3)ccc2[nH]1.Cl.Cl [GW681170],34%
3,Cl.Cl.NCC(NCc1ccc(-c2ccnc3[nH]ccc23)s1)c1ccccc1 (centres unmarked) [GSK1321565],13%
4,CCS(=O)(=O)c1ccc(OC)c(Nc2nccc(-c3c(-c4cccc(NC(=O)c5c(F)cccc5F)c4)nn4ncccc34)n2)c1 [GSK326180],0%
5,COc1cccc(-c2ccc3c(NC(=O)C4CC4)n[nH]c3n2)c1 [SB-710903],36%
6,CSc1cccc2c(-c3ccncn3)c(-c3ccc(F)cc3)nn12 [GW514786],0%
7,COc1cc2c(cc1OCCN1CCNCC1)ncc1c3ccc(C#N)cc3[nH]c21,7%
8,Cn1cc(-c2ccc3c(c2)CCN3C(=O)Cc2cccc(F)c2)c2c(N)ncnc21 [GSK2603358],8%
9,C[C@@H](Oc1cc(-n2cnc3cc(-c4ccnc(NCCS(C)(=O)=O)c4)ccc32)sc1C(N)=O)c1ccccc1Cl [GSK907232],0%
10,COc1cccc(C(=O)Nc2cccc(Oc3ccc4nc(NC(=O)C5CC5)cn4n3)c2)c1,0%
11,Cl.c1ccc(-c2ccc3c(Nc4ccc5[nH]ncc5c4)ccnc3c2)nc1 [GW440137],0%
12,Cn1cc(-c2[nH]c3cc(NC(=O)[C@H](N)C4CCCCC4)cc4c3c2C=NNC4=O)cn1,89%
13,CCn1c(-c2nonc2N)nc2c(C#CC(C)(C)O)ncc(OCCCCN)c21.O=C(O)C(F)(F)F.O=C(O)C(F)(F)F [GSK507274],50%
14,CN(C)S(=O)(=O)c1cc(-c2ccc3nccc(-c4cccc(S(N)(=O)=O)c4)c3c2)cnc1N [GSK1669921],0%
15,CCn1c(-c2nonc2N)nc2c(C#CC(C)(C)O)nc(OC[C@H](N)c3ccccc3)cc21 [GSK943949],0%
16,Cl.c1ccc(-c2ccc3c(Nc4ccc5[nH]ccc5c4)ccnc3c2)nc1 [GW440138],0%
17,Nc1n[nH]c2cnc(-c3ccccc3)cc12 [SB-642124],3%
18,O=C(Nc1n[nH]c2cc(-c3ccoc3)ccc12)C1CC1 [SB-738481],4%
19,FC(F)(F)c1ccc(/C=C/c2cncnc2Nc2ccc3[nH]c(Cc4ccccc4)nc3c2)cc1 [GW709199],9%
20,CC(C)(C)c1ccc2nccc(Nc3cccc(O)c3)c2c1 [GW856795],22%
21,COc1cc(Nc2nccc(-c3c(-c4cccc(NC(=O)c5c(F)cccc5F)c4)nn4ccccc34)n2)cc(OC)c1OC [GSK323521],0%
22,Clc1ccc(-c2nn3ncccc3c2-c2ccnc(Nc3ccc4c(c3)OCCO4)n2)cc1 [GW829116],0%
23,Cl.Cl.NCC(C(=O)Nc1cc(Br)c(-c2ccnc3[nH]ccc23)s1)c1ccccc1 (centres unmarked) [GSK1269851],0%
24,Fc1ccc(-c2ncn(C3CCNCC3)c2-c2ccnc(Oc3ccc(-c4ccccc4)cc3)n2)cc1 [SB-245391],24%
25,COc1cccc(C2=C(Nc3ccc(Cl)c(C(=O)O)c3)C(=O)NC2=O)c1 [SB-390769],27%
26,O=C(Nc1ccccc1F)NC1CCN(c2ccnc(Nc3ccc(F)cc3)n2)CC1 [GSK1379800],7%
